Only some compounds are listed: those with a hit (about 1.6% of all), similar ones and a draw of the others.
KCNQ2 inh: rat KCNQ2 potassium channel inhibitors, primary screen, cell-based, CHO-K1, FluxOR thallium flux, B-score; Potassium voltage-gated channel subfamily KQT member 2 (Rattus norvegicus), O88943; 20 min; hits give low values; B-score at 10 µM; 310,000 tested, 1.1% active;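 active = fluorescence ratio B-score at most minus 3 library SDs, with starting brightness B-score within 2 library SDs, cut at about -5.5 in these data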
Target sequence (O88943 whole entry, looked up): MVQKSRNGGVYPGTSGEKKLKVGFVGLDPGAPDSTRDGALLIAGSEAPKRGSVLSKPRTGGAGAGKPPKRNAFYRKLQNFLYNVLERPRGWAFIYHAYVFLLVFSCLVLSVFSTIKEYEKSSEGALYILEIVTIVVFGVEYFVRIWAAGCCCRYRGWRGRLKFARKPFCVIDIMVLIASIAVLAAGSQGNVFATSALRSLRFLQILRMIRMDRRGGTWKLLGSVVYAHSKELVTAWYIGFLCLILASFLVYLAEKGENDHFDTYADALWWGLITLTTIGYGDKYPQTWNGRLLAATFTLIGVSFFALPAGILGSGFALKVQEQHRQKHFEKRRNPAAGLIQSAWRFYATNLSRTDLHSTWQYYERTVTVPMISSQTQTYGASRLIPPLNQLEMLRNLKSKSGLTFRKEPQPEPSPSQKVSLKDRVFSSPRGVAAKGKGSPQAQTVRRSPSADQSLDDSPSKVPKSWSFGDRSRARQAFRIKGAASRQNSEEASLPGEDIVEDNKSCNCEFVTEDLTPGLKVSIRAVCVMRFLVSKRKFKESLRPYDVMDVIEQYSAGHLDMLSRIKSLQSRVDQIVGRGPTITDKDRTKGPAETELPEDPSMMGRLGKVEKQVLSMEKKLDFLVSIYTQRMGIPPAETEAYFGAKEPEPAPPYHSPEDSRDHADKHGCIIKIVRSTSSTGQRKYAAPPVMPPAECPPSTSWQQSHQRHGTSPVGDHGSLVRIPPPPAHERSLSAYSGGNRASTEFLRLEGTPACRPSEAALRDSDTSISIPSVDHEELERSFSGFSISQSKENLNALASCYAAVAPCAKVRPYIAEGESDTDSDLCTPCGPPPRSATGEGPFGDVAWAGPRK
KCNQ2 enhance: potentiators of rat KCNQ2 potassium channel. Potassium voltage-gated channel subfamily KQT member 2 (Rattus norvegicus), O88943. CHO-K1 KCNQ2, FluxOR thallium flux fluorescence; hits give high values. B-score at 10 µM. 310,000 tested, 0.54% active. AID 2239, 2010;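 active = fluorescence ratio B-score at least 3 SD of library B-scores, with initial fluorescence B-score within 3 of them, cut at about 5.3 in these data; same plate scores as AID 2156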;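 note: B-score of peak minus minimum over baseline fluorescence ratio after K+ and Tl+ stimulus; positive B-score means potentiation of KCNQ2 with more thallium influx and brighter signal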
Large screens that a line does not name were inactive.

CCOC(=O)NNC(=O)c1[nH]c2ccc(Br)cc2c1-c1ccccc1	KCNQ2 inh -6.83
COc1cccc(-c2cc3nc4c(c(N5CCC6(CC5)OCCO6)n3n2)CCC4)c1	KCNQ2 inh -7
CCN(CC)CCn1c(NCc2nc3ccccc3n2Cc2ccccc2)nc2ccccc21	KCNQ2 inh -6.2
Cc1ccc(NC(=O)[C@H](Cc2c[nH]c3ccccc23)NC(=O)[C@@H]2Cc3ccccc3CN2)c(C)c1	KCNQ2 inh -6.7
Clc1ccccc1CN1CCN(/N=C/C=C/c2ccco2)CC1	none (no result: KCNQ2 enhance)
CCCNc1c(NS(=O)(=O)c2cccs2)c(=O)oc2ccccc12	none (no result: KCNQ2 enhance)
COCCn1c(SCC(=O)N2CCCc3ccccc32)nc2ccccc2c1=O	KCNQ2 inh -6.7
CCCC1=Nc2cc(C(=O)N3CCCC3)ccc2Sc2ccc(C)cc21	none (no result: KCNQ2 enhance)
Cc1csc(=O)n1CCC(=O)OCC(=O)Nc1cccc(C#N)c1	none (no result: KCNQ2 enhance)
CCOC(=O)Cc1csc(/N=C/c2c(O)n(-c3ccccc3C(F)(F)F)c(=O)c3ccccc23)n1	none
Nc1ccc(C(=O)Nc2ccccc2C(=O)O)cc1	none
O=C(CCCC(=O)Nc1ccc(Br)cc1)N/N=C/c1ccccc1	none
COc1ccc(S(=O)(=O)N2CCC(C(=O)N[C@@H](C)C(=O)NCc3ccccc3OC)CC2)cc1	none
Cc1cc(Cl)ccc1NC(=O)CSc1nnc(Cc2cccs2)n1Cc1ccco1	KCNQ2 inh -6.3
COc1ccccc1C(=O)NC(=O)COC(=O)Cn1cnc2c1c(=O)n(C)c(=O)n2C	none (no result: KCNQ2 enhance)
COc1ccc(Cc2nnc(NC(=O)c3cc(OC)c(OC)c(OC)c3)s2)cc1	none (no result: KCNQ2 enhance)
CC(C)(C)C(=O)OCc1nc(-c2ccc(C(F)(F)F)cc2)cs1	KCNQ2 inh -5.6
Fc1cccc(-n2cc(-c3ccccc3)c3c(=S)nc[nH]c32)c1	none
COCC1CCN(C(=O)c2cc(COc3ccc4c(c3)CCCC4)on2)C1 (stereo not given)	none
O/N=C(/CCc1ccccc1)c1ccc2c(c1)OCCO2	KCNQ2 inh -5.92
Cc1cc(Nc2ccccc2)nc(NCc2ccccc2)n1	KCNQ2 inh -6.2
O=C(CN(Cc1ccccc1)S(=O)(=O)c1ccc(Br)cc1)NCc1ccco1	KCNQ2 inh -6.6
C/C(=N\NC(=O)c1nnn(-c2nonc2N)c1CN1CCC(C)CC1)c1cccc(Br)c1	KCNQ2 inh -5.7
CCN=C(NCC)SC1CC(=O)N(c2cccc(OC)c2)C1=O (stereo not given)	KCNQ2 inh -5.8
COc1ccc(C(=O)Nn2c(SCc3ccc([N+](=O)[O-])cc3)nc3ccccc3c2=O)cc1	KCNQ2 inh -6.2
O=C1C(Oc2ccccc2)C(c2cccs2)N1Cc1ccc2c(c1)OCO2 (stereo not given)	none
O=C(Oc1ccccc1)c1cc2ccccc2oc1=O	none (no result: KCNQ2 enhance)
O=C1C(Cl)=C(N2CCCC2)C(=O)N1c1ccc(F)cc1	none (no result: KCNQ2 enhance)
Cc1ccc2c(c1)cc1c(=O)n(CC(=O)NCCCc3ccccc3)nc(C)n12	none
CCN(CCCNC(=O)CNC(=O)c1nn(-c2ccc(OC)c(OC)c2)c(=O)c2ccccc12)c1ccccc1	none (no result: KCNQ2 enhance)
COc1ccc(S(=O)(=O)NNC(=O)C23CC4CC(CC(C4)C2)C3)cc1	none (no result: KCNQ2 enhance)
CCOC(=O)c1oc2ccccc2c1NC(=O)CCl	none (no result: KCNQ2 enhance)
Cc1c(Cl)cccc1NC(=O)C1Cc2ccccc2CN1C(=O)c1ccccc1 (stereo not given)	KCNQ2 inh -7.88
Cc1c(CC(=O)O)c(=O)oc2cc(OCc3ccc(Cl)cc3)ccc12	none
Cc1cc2nnc(SCC(=O)NCc3cccs3)n2c2ccccc12	none (no result: KCNQ2 enhance)
O=C(NCC1CCN(Cc2ccc(Cl)cc2)CC1)C1CCCN(c2ncnc3c2nc2n3CCCCC2)C1 (stereo not given)	KCNQ2 inh -6.6
O=[N+]([O-])c1ccccc1Sc1nccn1Cc1ccccc1	KCNQ2 inh -6.46
COc1ccc(CC(=O)Nc2ccccc2N2CCCC2)cc1OC	none
CCC(C)c1ccc(NC(=O)COc2c(F)c(F)c(C(F)(F)F)c(F)c2F)cc1 (stereo not given)	KCNQ2 enhance 6.06
CC1CCC(C(C)C)C(OC(=O)Cn2c(-c3ccc(Br)cc3)[n+](C)c3ccccc32)C1 (stereo not given)	KCNQ2 inh -5.59
COc1ccc(Cl)cc1C(=O)Nn1c(-c2cccs2)nc2ccccc2c1=O	none
CC(C)Cn1c(CCNC(=O)c2ccco2)nc2ccccc21	none (no result: KCNQ2 enhance)
O=C(COC(=O)CN1C(=O)COc2ccccc21)NCc1ccc(F)cc1	none (no result: KCNQ2 enhance)
Cc1ccc(S(=O)(=O)N2CCN(c3nc4ccccc4nc3-n3nc(C)cc3C)CC2)cc1	KCNQ2 inh -6
COc1ccc(/C=N/N2C(=O)C3C4C=CC(CC4)C3C2=O)c(OC)c1 (stereo not given)	none (no result: KCNQ2 enhance)
O=S(=O)(c1cccc(C(F)(F)F)c1)N1CCC(c2cc(-c3cccc4ccccc34)n[nH]2)CC1	KCNQ2 inh -6.1
Cc1ccc(NC(=O)c2cc(N3C(=O)C=CC3=O)ccc2N2CCOCC2)cc1Cl	none
O=C(NCCN1CCOCC1)c1cc([N+](=O)[O-])cc([N+](=O)[O-])c1	none (no result: KCNQ2 enhance)
Cn1c(=O)c(C(=O)c2ccccc2)nc2ccccc21	none
CCOc1ccc(S(=O)(=O)NC(C)C)cc1C(N)=O	none
COc1ccc(C(=O)Nn2c(SCC(=O)c3ccccc3)nc3ccccc3c2=O)cc1	none (no result: KCNQ2 enhance)
O=C(COc1ccc(Cl)cc1)NNC(=O)c1ccccc1C(=O)O	none (no result: KCNQ2 enhance)
O=C(OCC(=O)N1CCN(C(=O)c2ccco2)CC1)c1cc(-c2cccc(Br)c2)nc2ccccc12	KCNQ2 inh -7
O=C(NCC(=O)N(c1cccc(F)c1)C(C(=O)NC1CCCC1)c1ccncc1)c1cccs1 (stereo not given)	none (no result: KCNQ2 enhance)
CCOC(=O)NC1Cc2ccccc2C1Sc1ccccn1 (stereo not given)	none (no result: KCNQ2 enhance)
Nc1nc(SCC(=O)c2c(N)n(Cc3ccccc3)c(=O)[nH]c2=O)n[nH]1	none
Cc1ccc(S(=O)(=O)N(C)C)cc1NC(=O)COC(=O)CCC1CCCCC1	none
CCCN(CC(=O)Nc1ccccc1C)C(=O)C1CCN(c2ncnc3sc(C)c(C)c23)CC1	KCNQ2 inh -6.85
Cc1cccc(C)c1-n1c(C)cc(/C=N\NC(=O)CC(=O)NC2CCCCC2)c1C	KCNQ2 enhance 8.4
CCC/C=C(\CCC)C(NC(=O)c1ccc(C(F)(F)F)cc1)c1ccccc1 (stereo not given)	KCNQ2 inh -6.6
CN(C)CCNc1ncnc2c1sc1nc(-c3ccccc3)c3c(c12)CCCC3	KCNQ2 inh -7.77
CN(C)c1ccc(S(=O)(=O)N2CCCCC2)cc1NC(=O)CN1C(=O)NC2(CCCC2)C1=O	none (no result: KCNQ2 enhance)
CSCCC(NC(=O)COc1ccccc1)C(=O)N1CCN(c2ccccc2O)CC1 (stereo not given)	KCNQ2 inh -6.2
CCCCN(C(=O)c1ccc(S(=O)(=O)N(CC)CC)cc1)c1c(N)n(CCC)c(=O)[nH]c1=O	none
Cc1ccc(C)c(NC(=O)COc2cccc3c2CCN(Cc2ccccc2C)C3=O)c1	none (no result: KCNQ2 enhance)
Cc1cc(OCc2cc(C(=O)NC(C)c3c(C)nn(C)c3C)no2)cc(C)c1Cl (stereo not given)	none (no result: KCNQ2 enhance)
Cc1nc2ccccc2nc1N1CCC(C)CC1	none
Cc1ccc2c(C)c(C(=O)NCCN3CCOC3=O)oc2c1C	KCNQ2 enhance 5.47
O=c1c2cnn(-c3ccccc3)c2nc(-c2cccs2)n1-c1cccc(Cl)c1	KCNQ2 inh -7.5
O=C(COC(=O)C1CC(=O)N(Cc2ccccc2)C1)c1ccc(Br)cc1 (stereo not given)	none (no result: KCNQ2 enhance)
Cc1ccc(S(=O)(=O)NNC(=O)Nc2ccc(C)c(C)c2)c(C)c1	none
Cc1c(Cc2ccccc2)c(=O)oc2c(CN(C)C)c(O)c(Cl)cc12	none
Cc1ccc(N(CC(=O)NC2CCCCC2)C(=O)CNC(=O)c2ccco2)cc1C	none

High-throughput results as filed in PubChem.
